Bioassay records: PubChem, National Center for Advancing Translational Sciences (NCATS)
The list is not random: actives were taken first. Their share in the collection is about 6.7%.
SW480 rereplic – A quantitative high throughput screen for small molecules that induce DNA re-replication in SW480 colon adenocarcinoma cells; 340,000 tested, 1.8% active; Potency, µM (highest dose often 46.1 µM), without a hit: at the highest dose re-replication activation, actives largely listed as activators; AID 624297, 2012; SW480 DNA re-replication, Hoechst DNA content imaging, 48 h; further: % of control where 0% means no effect; nearly all actives have a fitted effect of over 55% in size
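Per well, 250 cells were exposed to pinned compound for 48 hr. Nuclear DNA was visualised with Hoechst (40 min, 37 C) and total object intensity recorded by fluorescence scanning.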
KB-V1 cytotox – qHTS assay for MDR1-selective chemotherapeutics: Primary screen using the drug-selected MDR subline cells KB-V1 | KB-V1 MDR cells viability, CellTiter-Glo, 72 h | Potency, µM (titrated, usually from 46.1 µM), most hits filed as cytotoxic | 400,000 tested, 3.4% active | AID 1347076, 2019; further: on the % scale 0 is the no-effect control and ±100 the full control effect; nearly all actives have a fitted effect of over 60% in size
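KB-V1 MDR subline cells in DMEM (phenol-red free, 10% FBS) exposed to compounds in qHTS concentration series for 72 h at 37 degrees C. Viability read by CellTiter-Glo luminescence; concentration-effect curves fitted after normalization and correction.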
MCF10A rerep – A quantitative high throughput screen for small molecules that induce DNA re-replication in MCF 10a normal breast cells; 350,000 tested, 2.9% active; Potency, µM (titrated, usually from 46.1 µM), inactives show at the highest dose activity, positive = re-replication, usual class: activators; AID 624296, 2012; MCF 10A DNA re-replication, Hoechst nuclear intensity, 48 h; further: % of control where 0% means no effect; nearly all actives have a fitted effect of over 50% in size
PINK1 modulator – A Quantitative High throughput Screen to Identify Chemical Modulators of PINK1 Expression. 410,000 tested, 0.2% active. AID 624263, 2012. Potency, µM (doses to about 76.6 µM), inactives show top-dose activation (PINK1 increase), actives largely listed as activators. PINK1 immunofluorescence, high-content cytometry, 24 h; active means well fitted activation curve with a large enough effect; inconclusive means small, poorly fitted or top-dose-only effect; cell line not stated here; further: % of control where 0% means no effect; nearly all actives have a fitted effect of over 65% in size
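Stable cell line, 250 cells/well, 12 h attachment; compounds pinned at 5 concentrations, 24 h; CCCP control. Fixed with nuclear dye, primary antibodies 12 h at 10 degrees C, secondary plus cell stain; laser-scanning cytometer read.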
KB-3-1 cytotox – qHTS assay for MDR1-selective chemotherapeutics: Primary screen using the parental adenocarcinoma cell KB-3-1 | KB-3-1 viability, CellTiter-Glo ATP luminescence, 72 h | Potency, µM (highest dose often 46.1 µM), hits mostly cytotoxic | 400,000 tested, 1.4% active; further: on the % scale 0 is the no-effect control and ±100 the full control effect; nearly all actives have a fitted effect of over 60% in size
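Luminescent ATP read-out (CellTiter-Glo) measures survival of drug-naive KB-3-1 cells after 72 h compound exposure at 37 °C. Titration series was screened from lowest to highest concentration, with DMSO vehicle plates as background controls.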
An asterisk follows results filed as active; i = inactive; ? = inconclusive; . = not tested or not shown; [ ] = remark or other dose. Unless noted, the call rests on the fitted dose curve; in most records, active means well fitted curve in the direction sought with a large enough effect; inconclusive means small, poorly fitted or top-dose-only effect, or another doubt; inactive means no such curve, though single readings can be large; an effect the other way counts as inactive or inconclusive. Potency means the concentration at half of the fitted maximal effect.

SMILES	SW480 rereplic	KB-V1 cytotox	MCF10A rerep	PINK1 modulator	KB-3-1 cytotox
CC(=NCCc1c(C)[nH]c2ccc(C)cc12)C1=C(O)CC(c2ccccc2)CC1=O (stereo not drawn)	6.5µM*	5.8µM*	2.3µM*	29%	5.8µM*
COc1ccccc1-n1c(SCC(=O)Nc2ccccc2C)nc(O)cc1=O	0%	i	-4%	0%[38.3 µM]	i
Cn1c(=O)c(-c2cc(F)cc(F)c2)nc2cnc(Oc3ccccc3)nc21	.	.	.	1%	.
O=C(Nc1nc2ccc(F)cc2s1)c1ccccn1	5.2µM*	i	18µM*	1%	?
O=C(NCC(c1cccs1)N1CCOCC1)c1ccccc1NS(=O)(=O)c1ccc(Cl)c([N+](=O)[O-])c1 (stereo not drawn)	-4%	?	15µM*	?	i
CCCC/C(C)=N/NC(=O)CN(c1ccc(Br)cc1)S(=O)(=O)c1ccccc1	?	i	16%	2%	i
CCOC(=O)N1CCN(Cc2ccc3c(c2)CN(C(=O)c2cc(-c4ccccc4)on2)CCO3)CC1	.	.	.	0%	.
CC1(C(=O)NC2CCCCCC2)CCC(=O)N1Cc1ccc2c(c1)OCO2 (stereo not drawn)	20%	21µM*	1%	-3%	i
CCn1c(SCC(=O)OC)nc2cc(S(=O)(=O)N3CCOCC3)ccc21	?	i	-6%	-3%	i
Clc1ccc(-n2nnnc2-c2cnc3ccccc3c2-c2ccccc2)cc1	-8%	16µM*	-4%	1%	i
COC(=O)c1ccc(NC(=O)COc2ccc3c(c2)OCO3)cc1	0.41µM*	i	-1%	1%	i
Cc1cccc(-n2ncc3c(Nc4c(C)cc(C)cc4C)ncnc32)c1	.	?	.	9%	9.2µM*
O=C/C(=C\Nc1ccccn1)c1nc2cc(Cl)ccc2o1	2%	i	16µM*	-1%	i
CCCn1cc(S(=O)(=O)c2ccc(OC)cc2)c(=O)c2cc(F)c(N3CCCCCC3)cc21	.	?	.	1%	i
N#C/C(=C\c1cccs1)C(=O)c1ccccc1Cl	?	i	5.8µM*	1%	i
CCCCn1nc(C(=O)N(CC(C)C)c2c(N)n(CCCC)c(=O)[nH]c2=O)c2ccccc2c1=O	-5%	i	0%	1%	?
Oc1ccc(Cl)cc1C1=NNC(c2ccc(Cl)cc2)C1 (stereo not drawn)	?	?	18µM*	18%	23µM*
COc1cc(NC(=O)c2ccccc2)c(OC)cc1NC(=O)Cc1ccc(Br)cc1	?	i	12µM*	13%	i
CCOC(=O)c1c(NC(=O)COc2cccc(C(F)(F)F)c2)sc2c1CCCCC2	.	i	.	0%	?
COc1cccc(NS(=O)(=O)c2ccc(-c3cc(C)no3)s2)c1	.	i	.	4%	i
O=C(NCCN1CCOCC1)c1cc(Cl)ccc1Cl	-11%	i	-2%	1%	i
Cc1nn(CC(=O)NCc2ccccc2Br)c(=O)c2cc3occc3n12	.	.	.	1%	.
Cn1c(=O)n(C)c2cc(NC(=O)COc3ccccc3)ccc21	-12%	i	2%	0%	i
COc1ccc2nc(/C(C#N)=C\c3ccc(Oc4ccc([N+](=O)[O-])cn4)cc3)[nH]c2c1	-43%	?	14%	11µM*	i
CCOc1ccc2c(c1)OC(c1ccc(C)cc1)(C(F)(F)F)NC2=O (stereo not drawn)	?	1.3µM*	1.5µM*	?	i
SMILES	SW480 rereplic	KB-V1 cytotox	MCF10A rerep	PINK1 modulator	KB-3-1 cytotox
O[C@@H]1C[C@H](c2ccc(Cl)cc2)N(Cc2cccs2)C[C@H]1n1cc(-c2ccc(F)cc2)nn1	.	i	.	1%	i
COc1ccc(-n2c(CNC(=O)c3c(-c4ccccc4)noc3C)nnc2SC)cc1	.	.	.	0%	.
CCN(CC)CCN=c1c(C)nc(C#N)c(N)n1O	.	i	.	0%	i
COc1ccc(NC(=O)N(C)C[C@H]2OCc3cnnn3CCCC(=O)N([C@@H](C)CO)C[C@H]2C)cc1	.	i	.	1%	?
Cc1ccc(C)c(NS(=O)(=O)c2cc(C(=O)Nc3ccccc3-c3ccccc3)ccc2C)c1	17%	4.6µM*	19%	-4%[38.3 µM]	?
CCC(=O)Nc1nc(-c2ccc3c(c2)CC(C)N3S(C)(=O)=O)cs1 (stereo not drawn)	-20%	i	-9%	0%	?
C[C@H](O)[C@@H]1CN2CCc3c([nH]c4ccc(-c5ccc6c(c5)OCO6)cc34)[C@@H]2C[C@@H]1N(C)C(=O)NC1CCCCC1	.	?	.	2%	0.58µM*
CSc1ccc(CCNC(=O)Cn2ncc3c(=O)oc4ccc(C)cc4c32)cc1	.	i	.	-1%	i
O=C(Nc1ccc([N+](=O)[O-])cc1Cl)c1cc(Br)ccc1O	.	1.8µM*	.	?	2.3µM*
O=C(NN=C1c2ccccc2-c2ccccc21)c1ccccn1	?	5.2µM*	6%	20%[38.3 µM]	i
N#C/C(=C(/O)COc1ccccc1)c1nc2ccccc2s1	?	i	?	?	?
CC(C)[C@@H]1Cc2[nH]c(=S)[nH]c(=O)c2[C@H](CCc2ccccc2)O1	.	i	.	-1%	i
Cc1cc(C)n2nc(SCc3nnc(SCCCCl)o3)nc2n1	-1%	?	?	.	i
CCOC(=O)Cn1nnnc1C(C(C)C)N(Cc1cccs1)Cc1cc2cc(C)ccc2[nH]c1=O (stereo not drawn)	-15%	11µM*	?	.	?
Cc1cc(C)cc(N=Cc2ccc([N+](=O)[O-])s2)c1	3.7µM*	?	21µM*	-1%	?
Cc1cc(C)n(-c2cccc(C(=O)NCC3Cc4cccc(-c5ccccn5)c4O3)c2)n1 (stereo not drawn)	.	.	.	0%	.
COc1ccc(-c2nc(NC(=O)c3ccc(OCC(=O)Nc4ccc(F)cc4)c(OC)c3)sc2C)cc1	21%	i	21µM*	-3%	i
COc1cccc(/C=N/n2c(N)c(S(=O)(=O)c3cccs3)c3nc4ccccc4nc32)c1	3%	i	17%	.	i
COc1ccc(Nc2nc(-c3ccc(C)cc3)nc3ccccc23)c(OC)c1	.	i	.	1%	i
Cc1ccc2cc(CN(CCCN3CCOCC3)C(c3nnnn3Cc3ccco3)C(C)C)c(=O)[nH]c2c1C (stereo not drawn)	21µM*	i	?	-3%[38.3 µM]	i
